Results: PubChem BioAssay (NCI)
The panel holds about 83,000 compounds, 20% with a hit somewhere; the sample as a whole holds those more often.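 The endpoint reported here, percent growth, reads 100 for growth as untreated, 0 for no net growth and -100 for all cells dead.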 Values without a mark were called inactive. The source made the active and inactive calls. The calls were made as follows: active = growth percent below 10; inactive = the rest.

Tests used:
Test in all cases: NCI-60 one-dose screen, 48 h (100 = growth as untreated, 0 = no growth, -100 = all killed)
SR leukemia = conditions: 10 µM unless noted
RPMI-8226 leukemia = conditions: 10 µM
OVCAR-8 ovarian = conditions: 10 µM unless noted
OVCAR-5 ovarian = conditions: 10 µM unless noted
IGROV1 ovarian = conditions: 10 µM unless noted
OVCAR-3 ovarian = conditions: 10 µM unless noted
HS 578T breast = conditions: 10 µM unless noted
NCI/ADR-RES ovarian = conditions: 10 µM unless noted
T-47D breast = conditions: 10 µM
BT-549 breast = conditions: 10 µM unless noted
MDA-MB-435 melanoma = conditions: 10 µM unless noted
SW-620 colon = conditions: 10 µM unless noted
HCT-116 colon = conditions: 10 µM unless noted
HCC-2998 colon = conditions: 10 µM unless noted
KM12 colon = conditions: 10 µM unless noted
OVCAR-4 ovarian = conditions: 10 µM unless noted
SK-OV-3 ovarian = conditions: 10 µM
MCF7 breast = conditions: 10 µM unless noted

Row | Structure (SMILES) | growth (SR leukemia) | growth (RPMI-8226 leukemia) | growth (OVCAR-8 ovarian) | growth (OVCAR-5 ovarian) [%] | growth (IGROV1 ovarian) | growth (OVCAR-3 ovarian) | growth (HS 578T breast) [%] | growth (NCI/ADR-RES ovarian) | growth (T-47D breast) [%] | growth (BT-549 breast) | growth (MDA-MB-435 melanoma) | growth (SW-620 colon) | growth (HCT-116 colon) | growth (HCC-2998 colon) [%] | growth (KM12 colon) | growth (OVCAR-4 ovarian) [%] | growth (SK-OV-3 ovarian) [%] | growth (MCF7 breast)
1 | CC(=O)OC[C@]1(C)C=C2C(=O)[C@](C)(O)C3(CC3)C(C)=C2[C@H]1OC(C)=O | 62.8% | 84.1% | 75.9% | 91.3 | 91.1% | 94.9% | 96 | 75% | 73.6 | 72.6% | 95.4% | 88.2% | 62.3% | 81.8 | 78.4% |  |  | 
2 | COc1ccc(-c2[nH]ncc2Nc2cc(OC)c(OC)c(OC)c2)cc1 | 116% | 33.2% | 58.1% |  | 43% | 5.17% (active) | 49.8 |  | 18 | 27.3% | -11.7% (active) | 32.4% | 35.5% |  | 32.5% | 51.2 | 18.4 | 23.1%
3 | CC(C)(C)[Si](C)(C)OC1[C@@H](COC(=O)NC(=O)CCl)O[C@@H](n2cnc3c(N)ncnc32)[C@H]1O[Si](C)(C)C(C)(C)C (stereo not given in full) | -57.5% (active) | -29.5% (active) | -7.49% (active) |  | -68.3% (active) | 0.626% (active) | 74.5 | 46.6% | 76.3 | -17.9% (active) | -28.2% (active) | -21.8% (active) | 11.2% | 56 | 19.9% | 36.9 | 87.8 | 10.6%
4 | CS(=O)(=O)Nc1cccc(C(=O)NCc2ccc(N3CCOCC3)cc2)c1 | 93.3% | 99.7% | 104% |  | 114% | 108% | 104 | 111% | 95.4 | 95.6% | 105% | 108% | 101% | 106 | 97.1% | 107 | 107 | 99%
5 | COc1ccc(/C=N/OCC(O)CN2CCC(O)CC2)cc1OC1CCCC1 (stereo not given) | 112% | 110% | 109% | 101 | 107% | 114% | 108 | 104% |  | 88.7% | 102% | 104% | 89.6% | 101 | 109% |  |  | 94.7%
6 | COC(=O)[C@@]12CC[C@@H](C)[C@]3(C[C@@H](c4ccoc4)OC3=O)[C@H]1CC[C@@H]1O[C@@]12C | 110% | 110% | 102% | 91.4 | 103% | 110% | 98.7 | 102% |  | 101% | 99.8% | 97.1% | 95.5% | 101 | 103% |  |  | 
7 | Cc1nc2cc(Nc3nc(Nc4ccc(F)cc4)nc(-c4ccc(Cl)cc4)n3)ccc2n1Cc1ccccc1 | -19.4% (active) | 0.193% (active) | 62.8% |  | 48.7% | 57.3% | 75.4 | 59.1% | 30.7 | 101% | 66.2% | 68.1% | 50.3% | 81.6 | 37.2% | 58.6 | 92.9 | 42.4%
8 | COc1ccc(C2OCC(C)(C)CO2)cc1OC | 100% | 95.6% | 105% |  | 139% | 117% | 109 | 108% | 97.3 | 109% |  | 106% | 109% | 102 | 112% | 104 | 107 | 104%
9 | CN1CCN(CCCn2c3c(sc4ncccc43)c(=O)n3nnc(-c4ccccc4)c23)CC1 | -25.2% (active) | 72.5% | -48.2% (active) | 119 |  | -83.1% (active) |  | -28.4% (active) | 113 | 93.5% | 97.9% | -44.5% (active) | -92.6% (active) | 99.2 | -32.1% (active) |  |  | -90.6% (active)
